# Source: ChEMBL document CHEMBL1961873, “Compounds: GSK PKIS; Assays: Nanosyn kinase panel” (2012)
# Assays:
# [1] = target: Calcium/calmodulin-dependent protein kinase type II subunit alpha (Homo sapiens) (UniProt Q9UQM7); conditions: at 1 µM;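 further: reported value is a mean percent inhibition of CAMK2A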
# [2] = target: Calcium/calmodulin-dependent protein kinase type II subunit delta (Homo sapiens) (UniProt Q13557); conditions: at 0.1 µM
# [3] = target: Calcium/calmodulin-dependent protein kinase type II subunit delta (Homo sapiens) (UniProt Q13557); conditions: at 1 µM
# [4] = target: T1, Calcium/calmodulin-dependent protein kinase type IV (Homo sapiens) (UniProt Q16566); conditions: at 0.1 µM
# T1 sequence (whole entry): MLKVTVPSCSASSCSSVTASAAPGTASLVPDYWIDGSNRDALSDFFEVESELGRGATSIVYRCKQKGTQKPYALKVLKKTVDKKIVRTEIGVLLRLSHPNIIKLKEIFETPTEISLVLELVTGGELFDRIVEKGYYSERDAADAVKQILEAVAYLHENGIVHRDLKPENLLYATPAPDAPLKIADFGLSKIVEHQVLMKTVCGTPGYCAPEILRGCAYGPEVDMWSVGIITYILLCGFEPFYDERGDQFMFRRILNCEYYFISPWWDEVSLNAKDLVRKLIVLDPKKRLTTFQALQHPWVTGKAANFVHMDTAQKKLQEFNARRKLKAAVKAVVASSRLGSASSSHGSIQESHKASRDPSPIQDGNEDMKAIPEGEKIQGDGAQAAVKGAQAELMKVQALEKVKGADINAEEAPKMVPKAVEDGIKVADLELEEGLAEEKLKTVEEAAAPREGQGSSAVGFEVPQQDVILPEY
# [5] = target: T1, Calcium/calmodulin-dependent protein kinase type IV (Homo sapiens); conditions: at 1 µM
# [6] = target: T2, Serine/threonine-protein kinase Chk1 (Homo sapiens) (UniProt O14757); conditions: at 0.1 µM
# T2 sequence (whole entry): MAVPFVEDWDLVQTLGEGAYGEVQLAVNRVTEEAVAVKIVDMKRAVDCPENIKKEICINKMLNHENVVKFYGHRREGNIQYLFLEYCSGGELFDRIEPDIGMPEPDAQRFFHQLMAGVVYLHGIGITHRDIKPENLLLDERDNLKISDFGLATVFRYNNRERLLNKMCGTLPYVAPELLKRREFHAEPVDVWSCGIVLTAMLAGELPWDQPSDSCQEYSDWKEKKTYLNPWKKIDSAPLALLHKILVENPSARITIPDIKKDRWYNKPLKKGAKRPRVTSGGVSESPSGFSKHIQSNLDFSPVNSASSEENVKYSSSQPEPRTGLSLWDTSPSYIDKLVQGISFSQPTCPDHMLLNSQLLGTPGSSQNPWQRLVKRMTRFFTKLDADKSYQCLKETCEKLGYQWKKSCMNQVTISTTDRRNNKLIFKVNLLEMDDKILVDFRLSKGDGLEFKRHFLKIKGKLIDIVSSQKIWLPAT
# [7] = target: T2, Serine/threonine-protein kinase Chk1 (Homo sapiens); conditions: at 1 µM
# [8] = target: Serine/threonine-protein kinase Chk2 (Homo sapiens) (UniProt O96017); conditions: at 0.1 µM
# [9] = target: Serine/threonine-protein kinase Chk2 (Homo sapiens) (UniProt O96017); conditions: at 1 µM
# [10] = target: Death-associated protein kinase 1 (Homo sapiens) (UniProt P53355); conditions: at 0.1 µM
# [11] = target: Death-associated protein kinase 1 (Homo sapiens) (UniProt P53355); conditions: at 1 µM
# [12] = target: T3, Serine/threonine-protein kinase DCLK2 (Homo sapiens) (UniProt Q8N568); conditions: at 0.1 µM
# T3 sequence (whole entry): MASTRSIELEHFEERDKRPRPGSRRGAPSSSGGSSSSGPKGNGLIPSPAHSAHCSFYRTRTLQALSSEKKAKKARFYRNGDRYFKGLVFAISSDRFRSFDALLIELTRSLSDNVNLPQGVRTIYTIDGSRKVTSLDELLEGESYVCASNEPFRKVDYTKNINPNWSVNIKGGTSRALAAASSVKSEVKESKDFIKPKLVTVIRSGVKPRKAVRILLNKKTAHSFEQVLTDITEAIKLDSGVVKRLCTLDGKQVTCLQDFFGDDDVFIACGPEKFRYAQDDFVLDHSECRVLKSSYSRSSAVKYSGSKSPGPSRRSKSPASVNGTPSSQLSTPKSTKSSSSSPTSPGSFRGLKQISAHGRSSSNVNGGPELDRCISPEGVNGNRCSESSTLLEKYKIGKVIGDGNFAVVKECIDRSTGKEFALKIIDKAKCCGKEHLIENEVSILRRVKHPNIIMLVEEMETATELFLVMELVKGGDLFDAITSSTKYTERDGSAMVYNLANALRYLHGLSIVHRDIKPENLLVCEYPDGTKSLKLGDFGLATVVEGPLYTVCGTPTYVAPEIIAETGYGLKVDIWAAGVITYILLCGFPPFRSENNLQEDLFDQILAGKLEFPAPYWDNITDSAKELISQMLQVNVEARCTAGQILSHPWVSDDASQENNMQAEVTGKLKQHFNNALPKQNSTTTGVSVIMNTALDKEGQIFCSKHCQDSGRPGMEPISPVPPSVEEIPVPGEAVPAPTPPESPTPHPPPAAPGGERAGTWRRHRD
# [13] = target: T3, Serine/threonine-protein kinase DCLK2 (Homo sapiens); conditions: at 1 µM
# [14] = target: MAP kinase-activated protein kinase 2 (Homo sapiens) (UniProt P49137); conditions: at 0.1 µM
# [15] = target: MAP kinase-activated protein kinase 2 (Homo sapiens) (UniProt P49137); conditions: at 1 µM
# [16] = target: MAP kinase-activated protein kinase 3 (Homo sapiens) (UniProt Q16644); conditions: at 0.1 µM
# [17] = target: MAP kinase-activated protein kinase 3 (Homo sapiens) (UniProt Q16644); conditions: at 1 µM
# [18] = target: Serine/threonine-protein kinase MARK1 (Homo sapiens) (UniProt Q9P0L2); conditions: at 0.1 µM
# [19] = target: Serine/threonine-protein kinase MARK1 (Homo sapiens) (UniProt Q9P0L2); conditions: at 1 µM
# [20] = target: MAP/microtubule affinity-regulating kinase 3 (Homo sapiens) (UniProt P27448); conditions: at 0.1 µM;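 further: mean percent inhibition of MARK3 kinase activity, measured within the GSK PKIS screening panel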
# Chain of MAP/microtubule affinity-regulating kinase 3 (Homo sapiens) (P27448 whole entry, looked up): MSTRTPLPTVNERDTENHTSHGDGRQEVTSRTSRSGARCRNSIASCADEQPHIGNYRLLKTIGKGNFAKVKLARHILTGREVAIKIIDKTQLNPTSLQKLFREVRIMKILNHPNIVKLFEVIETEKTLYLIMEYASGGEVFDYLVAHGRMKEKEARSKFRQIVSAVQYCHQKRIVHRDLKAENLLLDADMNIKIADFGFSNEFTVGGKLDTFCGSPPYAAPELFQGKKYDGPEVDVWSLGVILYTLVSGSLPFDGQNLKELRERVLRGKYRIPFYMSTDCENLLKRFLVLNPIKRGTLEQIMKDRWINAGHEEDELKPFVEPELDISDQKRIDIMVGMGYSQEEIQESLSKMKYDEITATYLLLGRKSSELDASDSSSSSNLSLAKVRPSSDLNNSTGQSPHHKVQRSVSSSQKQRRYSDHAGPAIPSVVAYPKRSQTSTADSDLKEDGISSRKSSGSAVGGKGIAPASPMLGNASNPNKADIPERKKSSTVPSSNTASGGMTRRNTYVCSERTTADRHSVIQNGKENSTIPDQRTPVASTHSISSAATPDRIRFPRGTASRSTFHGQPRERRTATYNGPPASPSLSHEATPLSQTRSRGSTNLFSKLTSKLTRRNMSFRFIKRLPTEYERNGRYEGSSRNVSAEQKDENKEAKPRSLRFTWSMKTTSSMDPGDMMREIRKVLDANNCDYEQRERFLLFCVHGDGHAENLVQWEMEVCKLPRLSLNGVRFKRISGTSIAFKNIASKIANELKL
# Chain of Calcium/calmodulin-dependent protein kinase type II subunit alpha (Homo sapiens) (Q9UQM7 whole entry): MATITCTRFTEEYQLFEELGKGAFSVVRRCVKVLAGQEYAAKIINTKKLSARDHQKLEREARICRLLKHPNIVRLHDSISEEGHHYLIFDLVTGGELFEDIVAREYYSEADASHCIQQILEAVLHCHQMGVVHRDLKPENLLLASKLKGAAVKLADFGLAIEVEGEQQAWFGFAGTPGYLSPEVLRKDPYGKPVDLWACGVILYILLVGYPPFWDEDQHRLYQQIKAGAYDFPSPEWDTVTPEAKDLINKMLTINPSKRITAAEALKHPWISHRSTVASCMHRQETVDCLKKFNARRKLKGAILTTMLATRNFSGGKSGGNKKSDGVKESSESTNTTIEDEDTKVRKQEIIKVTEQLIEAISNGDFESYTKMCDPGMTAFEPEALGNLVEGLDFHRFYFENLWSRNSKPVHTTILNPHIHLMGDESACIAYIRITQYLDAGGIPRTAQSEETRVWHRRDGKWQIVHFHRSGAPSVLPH
# Chain of MAP kinase-activated protein kinase 3 (Homo sapiens) (Q16644 whole entry, looked up): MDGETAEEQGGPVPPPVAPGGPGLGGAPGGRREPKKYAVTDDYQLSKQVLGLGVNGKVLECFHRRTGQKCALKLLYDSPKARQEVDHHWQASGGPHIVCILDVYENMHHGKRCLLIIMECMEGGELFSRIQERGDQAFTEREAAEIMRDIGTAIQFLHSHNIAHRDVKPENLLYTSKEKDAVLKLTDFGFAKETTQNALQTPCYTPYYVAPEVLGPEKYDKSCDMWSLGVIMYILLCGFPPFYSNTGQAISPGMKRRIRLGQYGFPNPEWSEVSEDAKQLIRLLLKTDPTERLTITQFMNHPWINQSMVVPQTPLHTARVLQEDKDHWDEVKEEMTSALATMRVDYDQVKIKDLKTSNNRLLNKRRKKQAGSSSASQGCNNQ
# Chain of Calcium/calmodulin-dependent protein kinase type II subunit delta (Homo sapiens) (Q13557 whole entry): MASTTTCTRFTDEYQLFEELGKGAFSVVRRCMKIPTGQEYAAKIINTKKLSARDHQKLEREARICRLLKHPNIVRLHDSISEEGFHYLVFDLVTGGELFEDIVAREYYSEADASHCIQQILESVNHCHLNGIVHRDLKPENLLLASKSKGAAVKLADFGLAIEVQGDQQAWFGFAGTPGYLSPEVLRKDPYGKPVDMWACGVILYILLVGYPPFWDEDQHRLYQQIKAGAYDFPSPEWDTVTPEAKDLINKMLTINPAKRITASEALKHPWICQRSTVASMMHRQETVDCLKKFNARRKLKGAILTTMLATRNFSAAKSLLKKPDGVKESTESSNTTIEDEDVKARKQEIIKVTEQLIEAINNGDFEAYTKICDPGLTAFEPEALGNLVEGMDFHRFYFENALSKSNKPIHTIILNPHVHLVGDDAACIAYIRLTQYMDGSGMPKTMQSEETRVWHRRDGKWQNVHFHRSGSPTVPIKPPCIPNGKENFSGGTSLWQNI
# Chain of Serine/threonine-protein kinase MARK1 (Homo sapiens) (Q9P0L2 whole entry, looked up): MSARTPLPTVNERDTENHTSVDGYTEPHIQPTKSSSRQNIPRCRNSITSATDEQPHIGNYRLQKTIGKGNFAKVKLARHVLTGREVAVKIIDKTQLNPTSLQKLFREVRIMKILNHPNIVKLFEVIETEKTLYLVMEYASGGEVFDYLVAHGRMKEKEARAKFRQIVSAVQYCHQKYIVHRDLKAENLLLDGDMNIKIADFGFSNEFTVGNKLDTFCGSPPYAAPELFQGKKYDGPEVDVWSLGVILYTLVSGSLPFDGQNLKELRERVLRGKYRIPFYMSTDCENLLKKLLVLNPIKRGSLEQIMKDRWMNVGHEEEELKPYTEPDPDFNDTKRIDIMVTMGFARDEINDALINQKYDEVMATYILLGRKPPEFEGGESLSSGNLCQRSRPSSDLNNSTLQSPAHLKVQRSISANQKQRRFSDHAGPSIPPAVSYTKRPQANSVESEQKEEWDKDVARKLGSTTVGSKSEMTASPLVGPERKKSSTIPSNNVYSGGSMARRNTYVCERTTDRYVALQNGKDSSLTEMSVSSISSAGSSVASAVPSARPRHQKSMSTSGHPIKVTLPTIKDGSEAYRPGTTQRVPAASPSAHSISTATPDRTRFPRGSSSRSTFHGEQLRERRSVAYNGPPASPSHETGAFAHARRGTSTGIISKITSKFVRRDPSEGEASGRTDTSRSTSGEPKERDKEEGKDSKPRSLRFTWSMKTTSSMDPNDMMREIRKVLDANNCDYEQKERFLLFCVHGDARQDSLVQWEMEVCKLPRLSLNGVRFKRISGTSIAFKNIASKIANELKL
# Chain of Death-associated protein kinase 1 (Homo sapiens) (P53355 whole entry, looked up): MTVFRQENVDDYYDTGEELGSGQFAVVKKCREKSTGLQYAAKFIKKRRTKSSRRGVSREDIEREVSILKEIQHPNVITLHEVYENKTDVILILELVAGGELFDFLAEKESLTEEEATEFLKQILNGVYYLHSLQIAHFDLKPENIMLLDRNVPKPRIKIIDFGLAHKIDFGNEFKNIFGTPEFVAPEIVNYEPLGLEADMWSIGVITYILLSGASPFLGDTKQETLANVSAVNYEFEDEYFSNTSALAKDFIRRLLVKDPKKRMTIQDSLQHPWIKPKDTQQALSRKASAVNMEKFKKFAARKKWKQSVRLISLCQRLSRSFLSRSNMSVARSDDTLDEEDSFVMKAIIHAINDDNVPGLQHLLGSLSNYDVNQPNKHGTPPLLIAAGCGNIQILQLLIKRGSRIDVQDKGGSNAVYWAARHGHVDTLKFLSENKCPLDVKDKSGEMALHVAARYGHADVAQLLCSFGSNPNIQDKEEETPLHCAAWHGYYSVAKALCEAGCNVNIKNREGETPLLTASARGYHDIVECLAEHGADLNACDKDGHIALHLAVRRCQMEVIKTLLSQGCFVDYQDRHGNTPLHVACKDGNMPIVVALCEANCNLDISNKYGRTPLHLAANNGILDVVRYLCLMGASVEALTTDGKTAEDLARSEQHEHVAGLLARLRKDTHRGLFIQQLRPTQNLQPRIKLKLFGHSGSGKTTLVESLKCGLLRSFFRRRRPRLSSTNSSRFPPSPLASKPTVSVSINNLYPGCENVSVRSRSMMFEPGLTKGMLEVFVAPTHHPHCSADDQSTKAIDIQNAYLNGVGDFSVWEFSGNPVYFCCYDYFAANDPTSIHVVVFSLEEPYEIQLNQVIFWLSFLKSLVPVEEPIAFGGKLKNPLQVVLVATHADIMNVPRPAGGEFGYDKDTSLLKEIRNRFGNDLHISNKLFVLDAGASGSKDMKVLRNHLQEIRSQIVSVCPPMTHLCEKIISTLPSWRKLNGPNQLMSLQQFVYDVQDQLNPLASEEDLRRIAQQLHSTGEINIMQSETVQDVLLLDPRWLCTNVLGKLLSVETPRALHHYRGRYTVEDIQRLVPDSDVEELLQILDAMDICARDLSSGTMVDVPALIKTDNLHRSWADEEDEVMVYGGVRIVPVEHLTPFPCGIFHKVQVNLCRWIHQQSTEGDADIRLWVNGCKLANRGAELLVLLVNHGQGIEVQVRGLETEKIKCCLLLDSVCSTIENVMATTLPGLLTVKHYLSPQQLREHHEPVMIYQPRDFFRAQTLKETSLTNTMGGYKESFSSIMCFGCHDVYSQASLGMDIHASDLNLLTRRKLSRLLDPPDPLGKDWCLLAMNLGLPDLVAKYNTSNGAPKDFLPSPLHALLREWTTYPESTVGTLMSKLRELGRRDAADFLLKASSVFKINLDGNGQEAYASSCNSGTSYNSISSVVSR
# Chain of MAP kinase-activated protein kinase 2 (Homo sapiens) (P49137 whole entry, looked up): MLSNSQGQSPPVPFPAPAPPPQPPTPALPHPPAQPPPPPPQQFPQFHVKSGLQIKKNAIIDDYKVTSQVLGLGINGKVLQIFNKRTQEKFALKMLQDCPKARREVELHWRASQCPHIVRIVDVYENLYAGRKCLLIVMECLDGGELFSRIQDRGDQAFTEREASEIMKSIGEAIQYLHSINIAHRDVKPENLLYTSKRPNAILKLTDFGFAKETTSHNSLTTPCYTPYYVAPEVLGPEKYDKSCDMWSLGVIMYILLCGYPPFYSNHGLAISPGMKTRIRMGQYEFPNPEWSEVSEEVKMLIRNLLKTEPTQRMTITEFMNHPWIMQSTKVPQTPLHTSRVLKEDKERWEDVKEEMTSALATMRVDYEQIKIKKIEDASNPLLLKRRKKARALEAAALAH
SMILES,inhibition [1] [%],inhibition [2] [%],inhibition [3] [%],inhibition [4] [%],inhibition [5] [%],inhibition [6] [%],inhibition [7] [%],inhibition [8] [%],inhibition [9] [%],inhibition [10] [%],inhibition [11] [%],inhibition [12] [%],inhibition [13] [%],inhibition [14] [%],inhibition [15] [%],inhibition [16] [%],inhibition [17] [%],inhibition [18] [%],inhibition [19] [%],inhibition [20] [%]
Fc1ccc(Nc2nccc(-c3c(-c4ccc(C(F)(F)F)cc4)nn4ncccc34)n2)cc1F,4.6,1.73,4.42,-0.48,0.05,3,3.73,3.02,4.46,3.45,4.85,1.36,0.53,1.35,0.53,1.82,4.65,3.43,4.46,3.28
CC(C)c1ccc(-c2cc(-c3c[nH]nc3-c3ccccn3)ccn2)cc1,-0.49,-0.8,1.63,0.73,1.62,-0.13,1.92,0.27,0.77,0.1,-0.6,0.39,-0.35,0.58,-0.11,0.63,6.51,1.23,1.49,-3.53
CS(=O)(=O)Nc1ccc(-c2cc(-c3ccccc3)cc(C(N)=O)c2N)cc1,-1.32,0.44,1.39,-3.34,-0.72,3.76,0.63,1.07,1.94,2.28,1.38,-0.48,1.02,1.59,1.42,0.37,2.22,0.39,1.47,-0.54
O=C(O[C@H]1CN[C@H](C#Cc2cc3ncnc(Nc4ccc(OCc5cccc(F)c5)c(Cl)c4)c3s2)C1)N1CCOCC1,3.21,3.54,2.65,-1.14,-3.95,-1.89,-1.17,-1.01,2.28,-1.79,-0.32,0.93,0.57,-0.11,0.31,-0.64,-0.5,6.71,5.07,1.14
NS(=O)(=O)c1cccc(N/C=C2\C(=O)Nc3ccccc32)c1,8.27,5.11,16.3,1.25,2.86,9.31,14.3,10.6,32.8,10.6,12.5,0.84,2.32,4.22,4.45,11.3,12.1,6.31,24.4,5.23
Cc1nnc(-c2cccc(-c3ccc(C(=O)NCC4CC4)cc3)c2)o1,3.99,3.26,6.04,-2.72,-2.97,4.9,5.14,3.86,4.86,5.32,6.03,1.25,4.29,2.92,2.7,5.72,6.73,4.06,6.5,4.12
NS(=O)(=O)c1ccc(N/N=C2\C(=O)Nc3cccc(CCc4ccncc4)c32)cc1,1.32,-0.63,4.29,1.59,0.34,1.74,1.93,-0.6,0.61,-0.39,-1.65,-0.47,-0.08,-0.02,-0.84,0.82,0.37,2.29,5.9,1.2
FC(F)(F)CNc1nccc(-c2cnn3ncccc23)n1,-1.03,2.87,1.95,-0.09,-1.75,0.28,2.9,1.64,0.78,3.66,2.17,-0.54,3.19,1,-0.08,3.47,3.54,1.58,4.46,0.46
NS(=O)(=O)c1ccc(N/N=C2\C(=O)Nc3ccc(C(=O)NCc4ccncc4)cc32)cc1,5.1,3.39,11.8,-2.17,-4.16,2.58,11.1,4.18,19.2,4.72,4.92,3.49,0.04,2.73,3.71,4.05,2.16,7.5,40.7,4.2
CC1=C(C(=O)Nc2ccc3[nH]nc(C)c3c2)C(c2ccc(C(F)(F)F)cc2)CC(=O)N1 (stereo not given),2.9,1.76,4.44,0.07,0.57,2.48,2.75,1.95,6.02,3.37,4.3,1.35,0.55,1.67,0.92,0.91,3.08,1.38,3.89,-1.82
COc1cc2c(cc1Nc1nc(Nc3cccc(F)c3C(N)=O)c3cc[nH]c3n1)N(C(=O)CN1CCN(C(C)C)CC1)CC2,8.11,2.82,7.41,2.31,7.37,-0.51,4.94,6.05,29.8,2.3,5.15,4.68,1.43,1.04,2.85,3.25,5.17,1.44,3.35,3.73
CCS(=O)(=O)c1ccc(OC)c(Nc2ncc(-c3cccc(C(C)=O)c3)o2)c1,1.16,1.73,3.23,-3,-5.43,-0.75,-1.38,1.62,3.67,2.47,3.26,-0.25,-0.78,2.19,1.71,3,3.61,1.61,3.04,0.57
COc1c(C(N)=O)cc(-c2ccc(Cl)cc2)cc1-c1ccc(S(N)(=O)=O)cc1,6.07,4.78,8.49,-0.13,3.77,-0.02,1.33,5.72,10.5,1.52,0.56,-5.08,2.52,2.42,3.46,5.57,8.63,0.41,1.61,-0.24
CN1CCC(n2cnc(-c3ccc(F)cc3)c2-c2ccnc(NCCO)n2)CC1,3.86,1.32,3.99,-3.49,-5.99,1.6,6.89,4.1,5.51,4.37,5.18,1.63,0.48,2.06,2.43,27.6,37.2,3.31,7.7,4.03
